Values without a mark were called inactive. No rule for the calls is given here.
The molecules below were run against Pantothenate synthetase (Mycobacterium tuberculosis (strain ATCC 25618 / H37Rv)) (UniProt P9WIL5) (assay: Recombinant Mtb pantothenate synthetase (PanC) inhibitors, coupled enzyme, confirmatory (AID 375;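 also: 0% = full reaction with vehicle and 100% = no enzyme background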)). Settings: coupled enzyme assay; at 10 µM, stronger effect = higher value.
Sequence of Pantothenate synthetase (Mycobacterium tuberculosis (strain ATCC 25618 / H37Rv)) (P9WIL5 whole entry, looked up): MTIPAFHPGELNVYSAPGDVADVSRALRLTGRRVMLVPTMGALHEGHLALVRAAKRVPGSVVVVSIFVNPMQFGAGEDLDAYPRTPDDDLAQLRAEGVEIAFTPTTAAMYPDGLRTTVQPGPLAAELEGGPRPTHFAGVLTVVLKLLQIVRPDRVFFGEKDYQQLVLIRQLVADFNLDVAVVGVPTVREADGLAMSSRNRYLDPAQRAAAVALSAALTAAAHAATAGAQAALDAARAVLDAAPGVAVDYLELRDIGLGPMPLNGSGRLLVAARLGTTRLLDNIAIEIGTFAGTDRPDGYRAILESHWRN
Molecule Cc1ccc(CN2C(=O)CCC2C(=O)NCC2CCCO2)cc1 (stereo not given) has an inhibition of 3%. O=C(Nc1c(-c2ccccc2)nc2ccccn12)c1ccco1 was tested, and the inhibition was 0%. Cc1ccc(C)c(N2CCN(C(=O)c3ccc(CS(=O)(=O)c4ccccc4C)o3)CC2)c1 gave an inhibition of 8%. COCCNC(=O)C(c1ccc(C)o1)N(Cc1ccc(F)cc1)C(=O)Cn1nnc2ccccc21 (stereo not given) showed an inhibition of 8%. CCCn1c(=NC(C)=O)c(C#N)cc2c(=O)n3cccc(C)c3nc21 showed an inhibition of 0%. Molecule CSc1nc2ccc(S(=O)(=O)N3CCOCC3)cc2s1 has an inhibition of 4%. COc1ccc(-c2nnc(SCC(=O)NC(C)c3ccccc3)o2)cc1 (stereo not given) gave an inhibition of 0%. Cc1cncn1CCc1nc2c3ccccc3nc(=S)n2[nH]1 gave an inhibition of 7%. Cc1nnc2ccc(N3CCC4(CC3)OCCO4)nn12 was tested, and the inhibition was 0%. Cc1cc(=O)c2n(Cc3ccccc3Cl)nc[n+]2[nH]1 showed an inhibition of 5%. In the case of O=C(CSc1nc(O)cc(=O)n1-c1ccccc1)N1CCCCC1, the inhibition is reported as 0%. Cc1ccc(SCC(=O)NCCN2C(=O)CSC2=O)c(C)c1 gave an inhibition of 0%. Cc1cc(C(=O)NCCN2CCN(c3cccc(Cl)c3)CC2)n(-c2ccccc2)n1 was tested, and the inhibition was 0%. Work on CC1(C)SC2[C@H](NC(=O)C(NC(=O)N3CCNC3=O)c3ccccc3)C(=O)N2C1C(=O)O (stereo not given in full) yielded an inhibition of 0%. For CCc1nnc(NC(=O)c2ccc(COc3ccc(C)cc3)o2)s1, the inhibition was 1%. Molecule CSc1ccccc1NC(=O)CN(Cc1ccccc1)S(C)(=O)=O has an inhibition of 0%. In the case of COc1ccc(C2CC(c3ccccc3)Nc3nc(NC(=O)c4cccs4)nn32)cc1 (stereo not given), the inhibition is reported as 0%. OCCN1CCN(CCCN2c3ccccc3Sc3ccc(Cl)cc32)CC1 showed an inhibition of 0%. Molecule O=C(O)CCNC(=O)c1ccccc1 has an inhibition of 3%. For O=C(NO)c1ccccc1O, the inhibition was 0%. Cc1ccc2cc(CN(Cc3ccc(F)cc3)Cc3nnnn3C3CCCC3)c(=O)[nH]c2c1 was tested, and the inhibition was 6%. With O=C(Nc1cccnc1)Nc1ccc2c(c1)OCO2 the inhibition was 0%. O=S(=O)(c1ccccc1)c1nc(-c2ccco2)oc1NCCCN1CCOCC1 gave an inhibition of 0%. With O=c1[nH]cnc2c1C1(CCCC1)Cc1ccccc1-2 the inhibition was 0%. With CCOC(=O)CC1=C(C(=O)OCC)C(c2ccc(C)o2)C(C#N)=C(N)O1 (stereo not given) the inhibition was 0%. Molecule CN(C)S(=O)(=O)c1ccc(Oc2ccc(S(=O)(=O)N(C)C)cc2)cc1 has an inhibition of 4%. CC(C)C(=O)Nc1ccc2c(c1)nc1n2CCSC1 gave an inhibition of 0%. CN(C)CCCN1c2ccccc2Sc2ccccc21 showed an inhibition of 0%. Work on COC(=O)c1ccccc1NC1c2ccccc2C(=O)N1c1cccnc1 (stereo not given) yielded an inhibition of 0%. c1cnc2c(SCc3ccc(-c4nnco4)cc3)cccc2c1 gave an inhibition of 2%. In the case of CC(C)(C)NC(=O)Nc1ccccc1C(N)=O, the inhibition is reported as 5%. With CCCCSc1nc2c(cnn2-c2ccc(F)cc2)c(=O)[nH]1 the inhibition was 0%. Molecule Cc1oc(-c2ccccc2F)nc1CS(=O)(=O)CC(=O)NCCCN1CCc2ccccc2C1 has an inhibition of 0%. Work on N#Cc1nc(COc2ccccc2)oc1NCCN1CCOCC1 yielded an inhibition of 0%. For O=C(C1CC1)N(Cc1ccco1)c1nc(-c2ccccc2)cs1, the inhibition was 1%. For CC(=O)Nc1ccn(-c2ccccc2)n1, the inhibition was 2%. For CCCCC(CC)CNC(=O)C1CCCN(S(=O)(=O)c2cnc[nH]2)C1 (stereo not given), the inhibition was 0%. In the case of CC1CN(c2nc3ccccc3nc2C(C#N)C(=O)NCc2ccc3c(c2)OCO3)CC(C)O1 (stereo not given), the inhibition is reported as 0%. CCOC(=O)n1c(SCC(=O)N(CC)CC)nc2ccccc21 was tested, and the inhibition was 0%. Molecule Cc1cc(C(C)(C)C)c(O)c(C)c1CC1=NCCN1 has an inhibition of 0%.
